# Assay outcomes as filed in PubChem BioAssay.
# A selection: hits, their analogues and other compounds. The true share with any hit is near 0.99%.
# AMA1 RON2 block – AMA1-RON2 (P. falciparum) interaction inhibition; AlphaScreen AMA1-biotinylated RON2 peptide binding; Potency, µM (highest dose often 58.2 µM), inactives show at the top dose activity change, negative = inhibition, hits mostly inhibitors; actives 0.2% (n = 360,000); AID 720542;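 note: 0% = vehicle wells and -100% = peptide control; nearly all actives have a fitted effect of over 45% in size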
#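 AMA1 (3D7) with his tag at 25 nM final met compounds first, then biotinylated RON2 peptide at 25 nM; detection used donor plus acceptor beads, 10 µg/mL apiece, read by AlphaScreen after 30 min at room temperature.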
# AmpC detergent – AmpC beta-lactamase inhibition with detergent present; P00811; AmpC hydrolysis of nitrocefin, absorbance 480 nm, 0.01% Triton; Potency, µM (top dose mostly 114 µM), for the others: at the highest dose activity change, negative = inhibition, hits mostly inhibitors; actives 0.041% (n = 370,000); AID 485294;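 note: 0% = no-compound wells and -100% = no-enzyme wells; nearly all actives have a fitted effect of over 25% in size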
# Target sequence (P00811 whole entry, looked up): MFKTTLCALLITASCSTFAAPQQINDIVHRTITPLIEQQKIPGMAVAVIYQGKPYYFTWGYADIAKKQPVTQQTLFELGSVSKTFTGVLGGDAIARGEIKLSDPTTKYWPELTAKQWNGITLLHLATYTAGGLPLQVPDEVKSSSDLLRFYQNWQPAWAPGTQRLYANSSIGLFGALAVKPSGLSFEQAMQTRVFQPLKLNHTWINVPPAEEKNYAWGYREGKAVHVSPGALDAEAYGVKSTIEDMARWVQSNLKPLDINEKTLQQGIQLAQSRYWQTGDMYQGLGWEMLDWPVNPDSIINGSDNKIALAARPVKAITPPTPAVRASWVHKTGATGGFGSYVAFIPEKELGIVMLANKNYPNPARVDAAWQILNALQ
#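 AmpC (5.3 nM in the dispensed reagent) in 20 mM phosphate pH 7.0 with 0.01% (detergent screen) or 0.0001% Triton X-100 was preincubated with compounds for 15 min at room temperature. Nitrocefin was then added from an 800 uM solution, and hydrolysis was followed at 480 nm.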
# AmpC inh no detg – AmpC beta-lactamase inhibition without detergent; P00811; actives 0.52% (n = 330,000); AmpC nitrocefin hydrolysis, absorbance 480 nm, 0.0001% Triton; AID 485341; Potency, µM (top dose mostly 57.1 µM), for inactives: top-dose activity change, negative = inhibition, most hits filed as inhibitors;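 note: plate controls were no compound for no effect and no enzyme for full effect; nearly all actives have a fitted effect of over 20% in size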
#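 AmpC (5.3 nM in the dispensed reagent) in 20 mM phosphate pH 7.0 with 0.01% (detergent screen) or 0.0001% Triton X-100 was preincubated with compounds for 15 min at room temperature. Nitrocefin was then added from an 800 uM solution, and hydrolysis was followed at 480 nm.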
# NS1 function inh – inhibitors of influenza NS1 protein function | Potency, µM (doses to about 46.1 µM), for inactives: at the top dose activity, positive = more growth | AID 2326 | actives 0.4% (n = 270,000); calls by dose curve; note: actives are rising curves; nearly all actives have a fitted effect of over 50% in size
#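 OD600 was taken as the measure of yeast growth restored by compound in an NS1-expressing S. cerevisiae strain. Cells had been washed out of glucose medium and diluted 1:100 into galactose -URA medium, pH 6.0.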
# SARS PLpro yeast – blocks SARS-CoV papain-like protease in a yeast assay | Potency, µM (titrated, usually from 32.9 µM), for inactives: at the highest dose activity, positive = growth rescue, actives largely listed as activators | S. cerevisiae expressing SARS-CoV PLpro, growth rescue | actives 0.19% (n = 330,000); calls by dose curve; note: 0% is about no effect; nearly all actives have a fitted effect of over 55% in size
# * marks the source's active call; other numbers are inactive results; ? = inconclusive; nt = no result shown; [ ] = remark or other dose. Unless noted, calls come from the whole dose curve; as a rule, active = well fitted curve in the direction sought with a large enough effect; inconclusive = small, poorly fitted or top-dose-only effect, or another doubt; inactive = no such curve, though single readings can be large; an effect the other way counts as inactive or inconclusive. Potency is the fitted concentration of half-maximal effect.
SMILES,AMA1 RON2 block,AmpC detergent,AmpC inh no detg,NS1 function inh,SARS PLpro yeast
COc1ccc(S(=O)(=O)N2CCCCCC2)cc1C(=O)OCC(=O)NC(C)(C)C,-8%,-6%,68%,nt,1%
O=C(NC(=S)NCCC1=CCCCC1)c1ccccc1Br,-27%,-4%,?,16%,-2%
CC(C)c1ccc(S(=O)(=O)/N=C2/C=CC(=O)c3ccccc32)cc1,nt,0%,28µM*,nt,-6%
Cc1sc(NC(=O)CN2C(=O)NC3(CCCC3)C2=O)nc1-c1ccc(F)cc1,17%,?,25µM*,nt,-1%
CCc1ccc(/C=C/C(=O)c2cc(Br)ccc(=O)c2O)cc1,-7%,-7%,28µM*,-157%,24%
Cc1cccc(NC(=O)CSc2nnc(-c3ccncc3)n2C)c1,-1%,-11%,-5%,-2%,-3%
CN(C)c1ccc(N=Nc2ccccc2C(=O)OCC(=O)NCC2CCCCC2)cc1,11µM*,?,-6%,15%,-13%
CCOC(=O)C1(C)NC(c2cccs2)C2C(=O)N(c3ccc(C)cc3)C(=O)C21 (stereo not given),11%,0%,-6%,nt,3%
S=c1[nH]nc(Nc2cccc3ccccc23)s1,45%,-6%,28µM*,5%,0%
COc1ccc(CN(C)c2ccc(-c3nc(-c4ccc(OC)c(OC)c4)no3)cc2[N+](=O)[O-])cc1,nt,3%,nt,nt,nt
CC(C)(C)c1ccc(C(=O)NCC(c2ccco2)S(=O)(=O)c2ccccc2)cc1 (stereo not given),nt,3%,nt,nt,nt
COc1cc(NS(=O)(=O)c2ccc(NC(=S)NC(=O)C3CCCC3)cc2)nc(OC)n1,-5%,-1%,16µM*,13%,-6%
O=c1n(Cc2ccc(F)cc2Cl)c2ccccc2c2nc(-c3ccccc3)nn12,nt,-9%,nt,nt,nt
Cc1cccc(N2CCN(C(=O)C(Cc3ccccc3)n3cccc3)CC2)c1C (stereo not given),-20%,?,1µM*,1%,-17%
COc1ccc(NC(=O)CCc2c(C)nn(-c3ccc(N4CCCC4)nn3)c2C)cc1Cl,nt,-1%,nt,nt,nt
CSc1ccc(CCNC(=O)c2sc3ncccc3c2-n2cccc2)cc1,nt,27%,nt,nt,nt
CCN(CC)c1ccc2nc3ccc(N)cc3[n+](-c3ccccc3)c2c1,20µM*,-3%,-3%,nt,-16%
O=[N+]([O-])c1ccccc1Nc1ccccc1,10µM*,3%,-21%,-5%,0%
O=C(NCCc1ccccc1)C1CCN(S(=O)(=O)N2CCC3(CC2)OCCO3)CC1,12%,-1%,0.56µM*,-4%,3%
CCOC(=O)C1=C(c2ccccc2)NC(SCC(=O)Nc2ccc(C)cc2)=C(C#N)C1c1ccco1 (stereo not given),5%,-4%,nt,-33%,nt
COc1cccc(/C=N/NC(=O)C(=O)N2CCCCCC2)c1O,76%,-4%,-11%,-10%,6%
O=c1c2ccccc2n(Cc2ccccc2F)c(=O)n1-c1cccc(F)c1,nt,18%,nt,nt,nt
Cc1ccc(NC(=O)c2nc[nH]c2C(=O)NCCCCNC(=O)c2[nH]cnc2C(=O)Nc2ccc(C)cc2)cc1,48%,nt,-22%,nt,3%
COc1cc(NC(=O)C2CCN(S(=O)(=O)c3c(C)noc3/C=C/c3ccccc3F)CC2)cc(OC)c1OC,nt,14%,nt,nt,nt
CC(C)CCNC(=O)N1CCN(S(=O)(=O)c2ccc3c(ccn3C)c2)CC1,nt,4%,nt,nt,nt
SMILES,AMA1 RON2 block,AmpC detergent,AmpC inh no detg,NS1 function inh,SARS PLpro yeast
COc1ccc(/C=N/OCC(=O)N=Nc2c(O)[nH]c3ccc(Br)cc23)cc1OC,-14%,0%,3.2µM*,20%,4%
CCCCC(=O)NC(=S)Nc1ccc(S(=O)(=O)N2CCCC2)cc1,-10%,-11%,13µM*,9%,8%
O=C(NC(=S)NCCC1=CCCCC1)c1cncc(Br)c1,44%,1%,?,14%,13µM*
O=C(CCCCCNC(=S)Nc1ccc(Cl)cc1)C[N+](=O)[O-],33%,0%,20µM*,-1%,0%
COc1cc([N+](=O)[O-])cc(/C=N/NC(=O)CC#N)c1O,nt,2%,-30%,nt,7.1µM*
CCOC(=O)C1CCN(C(c2cccc(OC)c2)c2sc3nc(C)nn3c2O)CC1 (stereo not given),-6%,?,10µM*,-20%,-2%
N#CC1=C(N)OC2=C(CCC/C2=C/c2ccoc2)C1c1ccoc1 (stereo not given),nt,0%,0.28µM*,-33%,-5%
C[C@H]1COC2=C1C(=O)C(=O)c1c2ccc2c1CCCC2(C)C,28µM*,1%,?,-4%,-4%
Cc1ccc(-n2nc(C(=O)N3CCN(c4cc(Cl)ccc4C)CC3)c3c4ccccc4n(C)c3c2=O)cc1,nt,1%,nt,nt,nt
Cc1nn(-c2nnc(NC3CCCCC3)nn2)c(C)c1Br,1%[11.6 µM],100µM*,5%,-22%,-19%
CN(Cc1c(C(=O)N/N=C/c2cccc(Cl)c2)nnn1-c1nonc1N)c1ccccc1,-11%,5%,14µM*,4%,?
COc1cccc(N=Nc2ccc3ccccc3c2O)c1,2.8µM*,?,-17%,-1%,2%
C=CCn1c(=NC(=O)C2CCCCC2)sc2cc(NC(C)=O)ccc21,-5%,?,4µM*,-1%,-1%
CCc1cccc(C)c1NC(=O)c1cc(S(=O)(=O)N2CCN(c3ccccc3)CC2)ccc1F,nt,2%,nt,nt,nt
COC(=O)c1sccc1S(=O)(=O)Nc1ccc(N2CCCCC2)cc1,14µM*,3%,-11%,-1%,0%
CCCCNc1c(CN)cnc2cc(Cl)ccc12,nt,nt,nt,-6%,nt
Cc1cccc(N2CSC3=C(C#N)C(c4ccc(C)o4)CC(=O)N3C2)c1 (stereo not given),nt,?,-46%,1.8µM*,4%
CC(=O)NCc1nnc2c3ccccc3c(-c3ccccc3)nn12,0%,-8%,-2%[2.29 µM],10%,-1%
COc1ccc(N=Nc2cc(C)c(O)c(CN3CCCCC3)c2)cc1,20µM*,6%,2%,-1%,1%
